In PubChem BioAssay AID686978 (National Center for Advancing Translational Sciences (NCATS), 2013):
Out of some 420,000 compounds screened, about 64,000 (15%) were called active. Not shown: some 27% with an inconclusive outcome. Calls follow the shape of the dose curve; as a rule, active = well fitted inhibition curve with a large enough effect; inconclusive = small, poorly fitted or top-dose-only effect; inactive = flat fitted curve, though single readings scatter. Not all results are given here. Peptide text beside a SMILES is read from it.

experiment: qHTS for Inhibitors of human tyrosyl-DNA phosphodiesterase 1 (TDP1): qHTS in cells in absence of CPT; conditions: DT40 Tdp1-/- hTDP1 cells, no CPT, ATP luminescence, 48 h; activity change, negative = growth inhibition: at 46.2 µM (top of the series); also: nearly all actives have a fitted effect of over 55% in size
In short: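 Growth kinetics read by CellTiter-Glo luminescence after ≥48 hr at 37 °C. Cells: DT40 Tdp1-/- stably carrying human TDP1, 400 per well, compound exposure in the absence of CPT (DMSO vehicle).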
% is scaled to controls: 0 for no effect and ±100 for the full control effect; potency is read from the fitted curve at half-maximal effect.

SMILES | activity change, negative = growth inhibition | Potency
CCCCc1nnc(NC(=O)CSc2nc(N)cc(=O)[nH]2)s1 | -5.73% (inactive) | –
N#Cc1ccc(C(=O)OCC(=O)NC(=O)NC2CCCCC2)cc1 | 0.0108% (inactive) | –
O=c1cc(N2CCN(Cc3ccccc3)CC2)c(-c2ccccc2)n[nH]1 | -23.5% (inactive) | –
CC1(C)C2CCC1(CS(=O)(=O)NCCc1c[nH]c3ccccc13)C(=O)C2 (stereo not given) | -19.2% (inactive) | –
C=CCn1c(SCC(=O)NCc2ccccc2)nnc1-c1cc(Br)ccc1O | -18% (inactive) | –
CC(=O)c1c(N2CCN(c3ccc(F)cc3)CC2)nc(=S)n(-c2ccccc2)c1C | – | 20.6 µM (active)
Cc1nc(Nc2ccccc2C)c2cnn(C)c2n1 | -12.1% (inactive) | –
O=C(CN1C(=O)c2cccc3cccc(c23)C1=O)N1CCCCC1 | -23.4% (inactive) | –
O=C(/C=C/c1ccco1)Nc1cccc(-c2nc3ccccc3[nH]2)c1 | – | 23.1 µM (active)
CCOC(=O)C1=C(C)NC(C)=C(C(=O)OCC)C1c1ccccn1 | 1.59% (inactive) | –
CCc1nc2ccc(C(=O)Nc3cc(-c4ccccc4)ccc3OC)cn2c1N(CC)CC(=O)N(C)C | – | 11.6 µM (active)
CNc1ccc(NC(C)=O)cc1[N+](=O)[O-] | -0.228% (inactive) | –
COc1ccc(C(=O)COC(=O)CNC(=O)c2cccs2)cc1Br | 2.17% (inactive) | –
CCCCC(O)C1=C[N+](=O)CC=C1 (stereo not given) | -15.5% (inactive) | –
c1ccc(Nc2n[nH]nc2-c2ccccc2)cc1 | -6.64% (inactive) | –
Cc1c(C(=O)Nc2cccc(Cl)c2)cn2c(nc3ccccc32)c1C#N | – | 11.6 µM (active)
O=C(Nc1ccc2c(c1)OCO2)c1ccc(N2C(=O)c3ccccc3C2=O)cc1 | -6.15% (inactive) | –
CSc1ccc(/C=N/NC(=O)c2cccc(Cl)c2)cc1 | 6.76% (inactive) | –
Cc1cc(C(F)(F)F)n2ncc(-c3ccccc3)c2n1 | -3.95% (inactive) | –
COc1ccc2c(c1)CC[C@@H]1[C@@H]2CC[C@]2(C)C(=O)CC[C@@H]12 | -21.2% (inactive) | –
COc1ccc(NC(=O)COC(=O)C2COc3ccccc3O2)cc1 (stereo not given) | 13.6% (inactive) | –
COc1ccc(-c2noc(COc3ccc(Cl)c(C)c3)n2)cc1 | -29.5% (inactive) | –
CCSc1nnc(NC(=O)Cc2ccccc2OC)s1 | -13.9% (inactive) | –
CC(CCN1CCN=C1N(C)C)c1ccccc1 (stereo not given) | -10.3% (inactive) | –
Cc1ccc(N2C(=O)C3C4C=CC(CC4)C3C2=O)cc1Br (stereo not given) | -0.847% (inactive) | –

SMILES | activity change, negative = growth inhibition | Potency
CN1CCNC(=O)C1CC(=O)NCCC1=CCCCC1 (stereo not given) | 2.56% (inactive) | –
Cc1cccc(C)c1OCC(O)CN1CCCCC1 (stereo not given) | 4.81% (inactive) | –
FC(F)(F)c1nnc2c3ccccc3c(Cl)nn12 | – | 6.51 µM (active)
CN(Cc1ccccc1Cl)C(=O)C1CCC(=O)N(CCc2cccc(F)c2)C1 (stereo not given) | -23.9% (inactive) | –
Cc1cccc(C)c1NC(=S)N1CCCCCC1 | -7.49% (inactive) | –
COc1ccc(N2CCN(C(=O)[C@@H](NC(=O)c3cc(OC)cc(OC)c3)C(C)C)CC2)cc1 | – | 8.2 µM (active)
CC(C)c1nnc(NC(=O)COC(=O)/C=C/c2ccc([N+](=O)[O-])cc2)s1 | -1.16% (inactive) | –
COc1ccc(NC(=O)CS(=O)(=O)c2ccccc2)cc1 | 9.07% (inactive) | –
COc1cccc(NC(=O)CSc2nnc(C3CCCCC3)n2N)c1 | -3.98% (inactive) | –
O=C(c1cccc(Br)c1)N1CCN(Cc2cc(=O)n3nc(-c4ccccc4)sc3n2)CC1 | 3.37% (inactive) | –
Nc1nonc1-c1nc2ccccc2n1CCC(=O)O | -11.1% (inactive) | –
Cc1cc(C)cc(C(=O)NCC(=O)OCC(=O)N2CCCCC2)c1 | 0.237% (inactive) | –
CCC(C)[C@H]1COCCS(=O)(=O)N1Cc1ccc(C)cc1 (stereo not given in full) | -25% (inactive) | –
CN(C)S(=O)(=O)c1ccc(N2CCCC2)c(C(=O)Nc2cccc(F)c2)c1 | -22.9% (inactive) | –
CS(=O)(=O)Nc1ccc(C2=NN(S(C)(=O)=O)C(c3cccs3)C2)cc1 (stereo not given) | 6.29% (inactive) | –
N/C(=N/O)c1cccn1Cc1ccccc1[N+](=O)[O-] | 1.55% (inactive) | –
Cc1ccc(/C=C/C(=O)Nc2ccc([N+](=O)[O-])c(NC(=O)/C=C/c3ccc(C)o3)c2)o1 | – | 11.6 µM (active)
Cc1snc(SCc2c(F)cccc2Cl)c1C#N | -25.5% (inactive) | –
Cc1cc(C)cc(OCC(=O)Nc2cc(NC(=O)COc3cc(C)cc(C)c3)cc(C(=O)O)c2)c1 | -27.8% (inactive) | –
COC(C[C@@H](O)C[C@H](O)[C@H](C)OCc1ccccc1)OC | 10.3% (inactive) | –
CC(C)(C)N(Cc1ccccc1)C(=O)c1ccncc1 | 8.21% (inactive) | –
CSc1nnc2c(n1)OC(c1ccsc1)N(C(C)=O)c1ccccc1-2 (stereo not given) | -5.05% (inactive) | –
Cc1ccc(CNC(=O)Cc2cn(C)c3ccccc23)cc1 | -10.4% (inactive) | –
Cc1ccccc1-n1nc(C)c2c1N=C1C(Cl)=CC(Cl)=CN1C2c1ccc(C(=O)O)cc1 (stereo not given) | 14.2% (inactive) | –
O=C(CNC(=O)c1ccco1)OCC(=O)c1ccccc1 | -5.78% (inactive) | –

SMILES | activity change, negative = growth inhibition | Potency
Cc1noc(C)c1NC(=O)N(C)C[C@@H]1Oc2cc(Br)ccc2S(=O)(=O)N([C@@H](C)CO)C[C@H]1C | -2.38% (inactive) | –
CCOC(=O)c1ccc(-n2c(C)nc3c(cnn3-c3ccccc3C)c2=O)cc1 | -27.8% (inactive) | –
Cc1cccc2sc(N(CCCN(C)C)C(=O)CCS(=O)(=O)c3ccccc3)nc12 | – | 1.64 µM (active)
O=C(COC(=O)Cn1cnc2ccccc21)Nc1cccc2c1C(=O)c1ccccc1C2=O | – | 9.2 µM (active)
Cn1nccc1C(=O)NC1CCCc2c1cnn2-c1ccccc1F (stereo not given) | – | 2.06 µM (active)
CCOC(=O)C1=C(c2ccccc2)O/C(=C(/C(=O)OC)C(F)(F)F)S1 | -21.6% (inactive) | –
CCc1nn(CC(=O)N2CCN(CC)CC2)c(=O)c2cccn12 | -0.686% (inactive) | –
Cc1sc2ncn(CC(=O)NCCCC(=O)NCc3ccc(F)cc3)c(=O)c2c1C | -8.84% (inactive) | –
CCOc1ccc(C(=O)NC(=S)Nc2ccc(N3CCOCC3)c(Cl)c2)cc1[N+](=O)[O-] | – | 8.2 µM (active)
CC(=O)Nn1cc2c(=O)n(C)c(=O)n(C)c2c1 | -1.04% (inactive) | –
O=C(CSc1nnnn1C1CCCC1)N1CCCCC1 | -4.85% (inactive) | –
CC(C)(C)NC(=O)NC(=O)COC(=O)C1(C)CC1(Cl)Cl (stereo not given) | -5.85% (inactive) | –
COc1ccc(-c2nnc(-c3ccc4ccccc4c3)o2)cc1 | -22% (inactive) | –
COc1cccc2c1OCC(C(=O)NCc1ccc(Cl)cc1Cl)=C2 | 2.01% (inactive) | –
COC(=O)c1c(NC(=O)c2c(Cl)cnn2C)sc(C)c1C | -17.9% (inactive) | –
Cc1ccc(C(=O)NNC(=O)C(C)Oc2ccc3ccccc3c2)o1 (stereo not given) | -21.3% (inactive) | –
COc1ccc(/C=C/c2ccnc3ccccc23)cc1OC | – | 12.6 µM (active)
c1ccc(Cc2cc[n+](Cc3ccccc3)cc2)cc1 | – | 20.6 µM (active)
CCn1cc(CN2CCC(C(=O)Nc3cccc(-c4cccc(Cl)c4)c3)CC2)c(C)n1 | – | 4.61 µM (active)
CC[C@H](C)CCCCC(=O)N[C@@H](CCN)C(=O)N[C@H](C(=O)N[C@@H](CCN)C(=O)N[C@H]1CCNC(=O)[C@@H]([C@H](C)O)NC(=O)[C@H](CCN)NC(=O)[C@H](CCN)NC(=O)[C@H](CC(C)C)NC(=O)[C@@H](CC(C)C)NC(=O)[C@H](CCN)NC1=O)[C@@H](C)O (HELM PEPTIDE1{[CC[C@H](C)CCCCC(=O)[*:2]].[Dab].T.[Dab].[Dab].[Dab].[dL].L.[Dab].[Dab].[dT]}$PEPTIDE1,PEPTIDE1,5:R3-11:R2$$$V2.0) | -14% [at 21.1 µM] (inactive) | –
COc1ccc(OC)c2c(N)c(C#N)c(C(F)(F)C(F)(F)F)nc12 | 3.02% (inactive) | –
COc1cc(OC)cc(C(=O)NNC(=O)CNC(=O)c2ccc(Br)o2)c1 | -1.82% (inactive) | –
CCCc1cc(=O)[nH]c(SCC(=O)c2c(N)n(CC(C)C)c(=O)n(C)c2=O)n1 | -20.6% (inactive) | –
CCOC(=O)c1c(Cc2ccc(Cl)cc2)c[nH]c1C | -25.9% (inactive) | –
COc1ccc(NC(=O)CN(C)C(=O)c2n[nH]c3ccccc23)cc1 | -22.5% (inactive) | –

SMILES | activity change, negative = growth inhibition | Potency
COc1ccccc1C(=O)OCC(=O)Nc1cccc(S(=O)(=O)NC2=NCCCCC2)c1 | -28.2% (inactive) | –
CCOC(=O)c1cnc(-c2ccccc2)nc1Oc1ccc(C)cc1 | -11.3% (inactive) | –
CCO[C@H]1OC(C(=O)O)=C[C@@H](C2CCCCC2)[C@@H]1CCCO | 4.26% (inactive) | –
COC(=O)C1=C(C)NC(=O)CC1c1ccccc1OC (stereo not given) | -10.2% (inactive) | –
COCc1c(N)c(C)nc(Cl)c1C#N | 5.15% (inactive) | –
Cc1nn(CC(=O)NCCc2ccccc2)c(=O)c2cc3occc3n12 | 30.7% (inactive) | –
Cc1coc(C)c1C(=O)CC1(O)C(=O)N(C)c2ccc(Cl)cc21 (stereo not given) | -16.7% (inactive) | –
Cc1cccc(CSc2nnc(C)c(=O)n2N)c1 | -23% (inactive) | –
Cc1ccc(C23CC4CC(CC(C(=O)NCC(=O)O)(C4)C2)C3)cc1 | -8.94% (inactive) | –
CC(=O)c1cccc(NC(=O)c2ccncc2)c1 | -20.5% (inactive) | –
O=[N+]([O-])c1ccc(C=Nc2ccc(Cl)cc2Cl)s1 | – | 13 µM (active)
Cc1ccc(N2CCN(/N=C/c3cccs3)CC2)cc1 | -15.1% (inactive) | –
CCOc1ccc(Br)cc1S(=O)(=O)Nc1ccc(S(=O)(=O)Nc2cc(C)on2)cc1 | -1.12% (inactive) | –
COc1ccc(CN2CC(C(=O)NCCc3ccc(Cl)cc3)CC2=O)cc1 (stereo not given) | 6.36% (inactive) | –
Cc1cccc(N=C2NC(=O)/C(=C/c3cn(C)c4ccccc34)S2)c1 | – | 16.4 µM (active)
O=C(O)CCC(=O)N(Cc1cccs1)Cc1cccs1 | -8.37% (inactive) | –
CCCCNCCS(=O)(=O)NCc1ccccc1 | -17.8% (inactive) | –
Cc1ccc(C)c(S(=O)(=O)n2nc(C)c(S(=O)(=O)N3CCC(C)CC3)c2C)c1 | -22.5% (inactive) | –
c1ccc2c(c1)OCC(CNc1ncnc3nc[nH]c13)O2 (stereo not given) | – | 13 µM (active)
Cc1nc(Cl)c(C#N)c2c1CCCC2 | -8.66% (inactive) | –
C#CCOCCOCCOCCNc1nc(N2CCOCC2)nc(N2CCN(C(=O)[C@H](Cc3ccc(O)cc3)n3cc(CCO)nn3)CC2)n1 | 20.5% (inactive) | –
COc1ccc(-c2csc3ncnc(N4CCN(S(=O)(=O)c5ccccc5C#N)CC4)c23)cc1 | – | 16.4 µM (active)
CCOC(=O)CNc1nc2ccccc2n2c(C)nnc12 | 18.8% (inactive) | –
CC(C)C(NC(=O)c1cccc(S(=O)(=O)N2CCOCC2)c1)C(=O)NCCc1ccccn1 (stereo not given) | -8.62% (inactive) | –
COc1ccc(NC(=O)c2oc3ccc(S(=O)(=O)N4CCOCC4)cc3c2C)cc1 | – | 10.3 µM (active)
